# Values without a mark were called inactive. Active and inactive are the calls of the source. No rule for the calls is given here.
# Molecular target: L-lactate dehydrogenase (Plasmodium falciparum (isolate CDC / Honduras)) (UniProt Q27743)
# Experiment: PfLDH activity inhibition – cell lysate, 3D7 strain, counter-screen for P. falciparum growth inhibition project (AID 2304);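 also: 0% = vehicle and 100% = reference inhibitor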
# Conditions: P. falciparum 3D7 crude extract, LDH APAD/NBT absorbance; at 2 µM; hits give high values
# Chain of L-lactate dehydrogenase (Plasmodium falciparum (isolate CDC / Honduras)) (Q27743 whole entry, looked up): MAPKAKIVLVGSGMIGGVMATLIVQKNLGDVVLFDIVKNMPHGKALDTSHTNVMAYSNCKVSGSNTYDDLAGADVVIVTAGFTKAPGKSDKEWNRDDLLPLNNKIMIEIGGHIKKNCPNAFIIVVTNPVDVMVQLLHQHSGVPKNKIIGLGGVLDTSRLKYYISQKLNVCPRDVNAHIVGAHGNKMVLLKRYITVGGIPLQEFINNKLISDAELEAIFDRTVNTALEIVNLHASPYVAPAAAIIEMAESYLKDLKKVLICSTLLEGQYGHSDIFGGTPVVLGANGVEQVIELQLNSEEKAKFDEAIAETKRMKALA
row,SMILES,inhibition [%]
1,O=C(N[C@@H](Cc1ccccc1)C(=O)NCCN1CCCCC1)c1ccc(O)c(-c2cccc(C(F)(F)F)c2)c1,7
2,Cc1cc(N(C)C)nc(Nc2ccc(NC(=O)c3ccc(Br)o3)cc2)n1,-2
3,N#Cc1ccc(N[C@@H](CC2CCCCC2)C(=O)NCc2cc(F)c(F)cc2F)c2ccccc12,-3
4,O=C(c1cccs1)N1N=C(c2cccs2)CC1c1cccc([N+](=O)[O-])c1 (stereo not given),-10
5,O=C(Nc1cccc(Cl)c1Cl)N[C@H]1CCN(CCCCCNC(=O)[C@@H]2C[C@H]2c2ccc(Cl)c(Cl)c2)C1,-2
6,Clc1cc(Cl)c2cc(CNCCCNc3ccc4ccccc4n3)[nH]c2c1,3
7,Cn1cnc2c(Nc3ccncc3)nc(-c3ccc4ccccc4c3)nc21,7
8,O=C(Nc1cccc(-c2ccc(-c3nc4ccc(C(F)(F)F)cc4[nH]3)cc2)c1)c1ccncc1,-1
9,Oc1ccc(CCNCCCCCCNCCc2ccc(Cl)cc2)c(Cl)c1O,-7
10,COC(=O)c1cccc(CNCc2ccc(-c3ccc(-c4nc5c(C)cccc5[nH]4)cc3)cc2)c1,3
11,O=C(c1cc2ccccc2o1)N1CCc2cc3nccc(N4CCN5CCC[C@H]5C4)c3cc21,2
12,CN1CCC(N2CCN(Cc3cccc(-c4cccc(-c5nc6ccccc6[nH]5)c4)c3)CC2)CC1,-1
13,CCCc1cc(C)ccc1OCCCON1C(NC(=O)OCC)=NC(NC(=O)OCC)=NC1(C)C,0
14,CCC(CC(C)C(=O)O)=C(c1ccccc1)c1ccccc1 (stereo not given),5
15,COc1cc(Nc2nccc(N3CCC(NC(=O)Nc4ccc5c(c4)OCO5)C3)n2)cc(OC)c1OC (stereo not given),-1
16,N#Cc1ccc(C2CCN(CC[C@H](N)Cc3ccc(Cl)s3)CC2)cc1,6
17,COc1ccc(N2CCN(c3nc(Nc4ccc(NC(C)=O)cc4)nc(N4CCCC4)n3)CC2)cc1,-2
18,CCc1ccc(OCCCON2C(N)=NC(N)=NC2(C)C)cc1,-8
19,CC(C)C(C(=O)n1ncc2c3c(N)nc(N)nc3ccc21)C(C)C,-8
20,CC(C)CCNCc1ccc(OCc2cccc(COc3ccc(CNCCC(C)C)cc3I)c2)c(I)c1,2

row,SMILES,inhibition [%]
1,COc1cc(OC)c(NC(=O)Nc2ccnc3ccccc23)cc1Cl,-2
2,CCC(O)(C#Cc1c(C)nc(N)nc1N)CC,2
3,CC(=O)N(C)/N=C/[C@H](CCc1ccccc1)NC(=O)[C@H](CC(C)C)NC(=O)c1cccc(OCCN2CCOCC2)c1,5
4,N#Cc1ccc(-c2ccc(C(=O)NCCCCN3CC=C(c4ccc5c(c4OCC4CC4)CCCC5)CC3)cc2)cc1,4
5,CCn1c(Sc2ccc([N+](=O)[O-])c(C#N)c2)nnc1-c1cccc(Cl)c1,2
6,CCOC(=O)C1CCN(CCOc2cc(NC(=O)/C=C/c3ccccc3Cl)ccc2Br)CC1,-2
7,Cc1cc(N2CCN(C)CC2)nc2ccc(NC(=O)Cc3cccc(C(F)(F)F)c3)cc12,3
8,N#Cc1ccc(NC(=NCCc2c[nH]c3ccccc23)Nc2ccc(-c3ccccc3)cc2)c(O)c1,6
9,O=C(/C=C/c1ccc(Cl)c(Cl)c1)N1CCC(CN2CCC(Cc3nc4ccccc4[nH]3)CC2)CC1,-2
10,CC(C)C1=C[C@H]2C[C@]3(C4OCCO4)[C@@H]4CC[C@@H](C)[C@H]4C[C@@]2(C(=O)OCC2COCO2)[C@]13C(=O)OC(c1ccccc1)c1ccccc1 (stereo not given in full),4
11,COc1cccc(NC(=O)COc2ccc(C(=O)Nc3nc4ccccc4[nH]3)cc2)c1,0
12,O=C(Nc1ccc(OC2CCN(Cc3ccc(F)cc3)C2)c(Cl)c1)c1ccco1 (stereo not given),-2
13,Cc1ccc2c(NN=Cc3ccc(Cl)cc3)cc(C)nc2c1,-2
14,S=C(NN=Cc1ccccn1)NC1C[C@H]2C=C[C@@H]1C2 (stereo not given in full),-2
15,Cc1ccc(C)c(S(=O)(=O)Nc2ccc(Br)cc2C(=O)Nc2cccc(C(F)(F)F)c2)c1,-7
16,CN(CCN(C)CC(O)c1ccc(Cl)c(Cl)c1)CC(O)c1ccc(Cl)c(Cl)c1 (stereo not given),-2
17,O=c1c2ccccc2[nH]c2cc(Cl)ccc12,1
18,CCC[C@@H]([C@@H](CC1CCC(C)CC1)C(=O)N[C@@H](CCCNc1ncccn1)C(=O)Nc1nccs1)N(O)C=O (stereo not given in full),5
19,CCn1c2ccccc2c2cc(C=NNc3cc(C)nc4ccccc34)ccc21,-2
20,c1ccc2[nH]c(-c3ccc(-c4ccc(CN5CCC(N6CCCCC6)CC5)cc4)s3)nc2c1,-5

# Test system: not listed separately
# Experiment: inhibition of 3D7 malaria parasite growth – strain 3D7 (AID 2306);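 also: 0% = DMSO wells and 100% = chloroquine plus artemisinin control wells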
# Conditions: P. falciparum 3D7 erythrocytic growth, LDH absorbance, 72 h; at 2 µM; hits give high values
row,SMILES,growth inhibition
1,O=C(N[C@@H](Cc1ccccc1)C(=O)NCCN1CCCCC1)c1ccc(O)c(-c2cccc(C(F)(F)F)c2)c1,92% (active)
2,Cc1cc(N(C)C)nc(Nc2ccc(NC(=O)c3ccc(Br)o3)cc2)n1,101% (active)
3,N#Cc1ccc(N[C@@H](CC2CCCCC2)C(=O)NCc2cc(F)c(F)cc2F)c2ccccc12,94% (active)
4,O=C(c1cccs1)N1N=C(c2cccs2)CC1c1cccc([N+](=O)[O-])c1 (stereo not given),95% (active)
5,O=C(Nc1cccc(Cl)c1Cl)N[C@H]1CCN(CCCCCNC(=O)[C@@H]2C[C@H]2c2ccc(Cl)c(Cl)c2)C1,87% (active)
6,Clc1cc(Cl)c2cc(CNCCCNc3ccc4ccccc4n3)[nH]c2c1,99% (active)
7,Cn1cnc2c(Nc3ccncc3)nc(-c3ccc4ccccc4c3)nc21,96% (active)
8,O=C(Nc1cccc(-c2ccc(-c3nc4ccc(C(F)(F)F)cc4[nH]3)cc2)c1)c1ccncc1,100% (active)
9,Oc1ccc(CCNCCCCCCNCCc2ccc(Cl)cc2)c(Cl)c1O,100% (active)
10,COC(=O)c1cccc(CNCc2ccc(-c3ccc(-c4nc5c(C)cccc5[nH]4)cc3)cc2)c1,102% (active)
11,O=C(c1cc2ccccc2o1)N1CCc2cc3nccc(N4CCN5CCC[C@H]5C4)c3cc21,99% (active)
12,CN1CCC(N2CCN(Cc3cccc(-c4cccc(-c5nc6ccccc6[nH]5)c4)c3)CC2)CC1,100% (active)
13,CCCc1cc(C)ccc1OCCCON1C(NC(=O)OCC)=NC(NC(=O)OCC)=NC1(C)C,95% (active)
14,CCC(CC(C)C(=O)O)=C(c1ccccc1)c1ccccc1 (stereo not given),98% (active)
15,COc1cc(Nc2nccc(N3CCC(NC(=O)Nc4ccc5c(c4)OCO5)C3)n2)cc(OC)c1OC (stereo not given),96% (active)
16,N#Cc1ccc(C2CCN(CC[C@H](N)Cc3ccc(Cl)s3)CC2)cc1,92% (active)
17,COc1ccc(N2CCN(c3nc(Nc4ccc(NC(C)=O)cc4)nc(N4CCCC4)n3)CC2)cc1,91% (active)
18,CCc1ccc(OCCCON2C(N)=NC(N)=NC2(C)C)cc1,95% (active)
19,CC(C)C(C(=O)n1ncc2c3c(N)nc(N)nc3ccc21)C(C)C,98% (active)
20,CC(C)CCNCc1ccc(OCc2cccc(COc3ccc(CNCCC(C)C)cc3I)c2)c(I)c1,91% (active)

row,SMILES,growth inhibition
1,COc1cc(OC)c(NC(=O)Nc2ccnc3ccccc23)cc1Cl,97% (active)
2,CCC(O)(C#Cc1c(C)nc(N)nc1N)CC,97% (active)
3,CC(=O)N(C)/N=C/[C@H](CCc1ccccc1)NC(=O)[C@H](CC(C)C)NC(=O)c1cccc(OCCN2CCOCC2)c1,89% (active)
4,N#Cc1ccc(-c2ccc(C(=O)NCCCCN3CC=C(c4ccc5c(c4OCC4CC4)CCCC5)CC3)cc2)cc1,100% (active)
5,CCn1c(Sc2ccc([N+](=O)[O-])c(C#N)c2)nnc1-c1cccc(Cl)c1,89% (active)
6,CCOC(=O)C1CCN(CCOc2cc(NC(=O)/C=C/c3ccccc3Cl)ccc2Br)CC1,87% (active)
7,Cc1cc(N2CCN(C)CC2)nc2ccc(NC(=O)Cc3cccc(C(F)(F)F)c3)cc12,99% (active)
8,N#Cc1ccc(NC(=NCCc2c[nH]c3ccccc23)Nc2ccc(-c3ccccc3)cc2)c(O)c1,96% (active)
9,O=C(/C=C/c1ccc(Cl)c(Cl)c1)N1CCC(CN2CCC(Cc3nc4ccccc4[nH]3)CC2)CC1,101% (active)
10,CC(C)C1=C[C@H]2C[C@]3(C4OCCO4)[C@@H]4CC[C@@H](C)[C@H]4C[C@@]2(C(=O)OCC2COCO2)[C@]13C(=O)OC(c1ccccc1)c1ccccc1 (stereo not given in full),92% (active)
11,COc1cccc(NC(=O)COc2ccc(C(=O)Nc3nc4ccccc4[nH]3)cc2)c1,99% (active)
12,O=C(Nc1ccc(OC2CCN(Cc3ccc(F)cc3)C2)c(Cl)c1)c1ccco1 (stereo not given),96% (active)
13,Cc1ccc2c(NN=Cc3ccc(Cl)cc3)cc(C)nc2c1,100% (active)
14,S=C(NN=Cc1ccccn1)NC1C[C@H]2C=C[C@@H]1C2 (stereo not given in full),99% (active)
15,Cc1ccc(C)c(S(=O)(=O)Nc2ccc(Br)cc2C(=O)Nc2cccc(C(F)(F)F)c2)c1,81% (active)
16,CN(CCN(C)CC(O)c1ccc(Cl)c(Cl)c1)CC(O)c1ccc(Cl)c(Cl)c1 (stereo not given),91% (active)
17,O=c1c2ccccc2[nH]c2cc(Cl)ccc12,95% (active)
18,CCC[C@@H]([C@@H](CC1CCC(C)CC1)C(=O)N[C@@H](CCCNc1ncccn1)C(=O)Nc1nccs1)N(O)C=O (stereo not given in full),98% (active)
19,CCn1c2ccccc2c2cc(C=NNc3cc(C)nc4ccccc34)ccc21,102% (active)
20,c1ccc2[nH]c(-c3ccc(-c4ccc(CN5CCC(N6CCCCC6)CC5)cc4)s3)nc2c1,99% (active)
